# Experimental data as given in PubChem BioAssay (NCATS).
# Where “and” joins values, the source holds several entries; their conditions need not be identical. Identical values can stand only once. A number with no mark means an inactive call. Records with an inconclusive call do not appear. A call without a number means that no potency is given here. Calls of active or inactive are those of the source. Unless noted, calls follow the shape of the dose curve; as a rule, active = well fitted curve in the direction sought with a large enough effect; inconclusive = small, poorly fitted or top-dose-only effect, or another doubt; inactive = no such curve, though single readings can be large; an effect the other way counts as inactive or inconclusive.
# How the values were obtained:
# [1] = target: Guanine nucleotide-binding protein G(i) subunit alpha-1 (Homo sapiens) (UniProt P63096); test: qHTS Assay for Inhibitors of RGS12 GoLoco Motif Activity (Green Fluorophore) (AID 879); also: potency is read from the fitted curve at half-maximal effect
# Summary of the method: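 A drop in FITC polarization marked displacement of the FITC-tagged RGS12 GoLoco peptide (10 nM) from Gαi1 (50 nM). Compounds were incubated 10 min at room temperature in Tris pH 7.5 buffer containing 150 mM NaCl, 0.1 mM GDP and 0.05% NP40; unlabeled peptide titration served as control.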
# [2] = target: Pyruvate kinase (Leishmania mexicana) (UniProt Q27686); test: qHTS Validation Assay for Inhibitors of Leishmania Mexicana Pyruvate Kinase (AID 945)
# Summary of the method: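 The enzyme is a highly purified E451W mutant of LmPYK used at 0.2 nM. It converts 0.5 mM PEP and 0.1 mM ADP over 1 h at room temperature; product ATP is quantified by luciferase luminescence relative to DMSO controls.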
# [3] = target: Pyruvate kinase PKM (Homo sapiens) (UniProt P14618); test: qHTS Assay for Activators of Human Muscle Pyruvate Kinase (AID 954; active = well fitted curve in the direction sought with a large enough effect, not every such curve was filed as active)
# Summary of the method: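 PKM2, human, >95% pure, 0.1 nM; PEP 0.5 mM (Km), ADP 0.1 mM; 50 mM imidazole pH 7.2, 50 mM KCl, 0.01% Tween 20, 0.05% BSA; 1 h RT; luciferase luminescence readout.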
# [4] = target: Alpha-galactosidase A (Homo sapiens) (UniProt P06280); test: Counterscreen for Glucocerebrosidase Inhibitors: qHTS Assay for Human alpha-Galactosidase at pH 4.5 (AID 992)
# Summary of the method: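 Fluorogenic 4-MU alpha-D-galactoside (80 uM) hydrolysis, 2 nM enzyme, pH 4.5 citrate buffer + 0.005% Tween-20; 20 min RT; NaOH/glycine pH 10 stop; Ex365/Em440. Compounds titrated 0.7 nM–77 uM; Hill-equation AC50.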
# [5] = target: alpha-glucosidase (Oryza sativa, rice) (UniProt Q653V4); test: Counterscreen for Glucocerebrosidase Inhibitors: qHTS Assay for Rice alpha-Glucosidase at pH 5.0 (AID 997)
# Summary of the method: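 Endpoint fluorogenic assay at pH 5.0: compounds (0.7 nM to 77 uM) titrated against 4 nM rice enzyme and 400 uM 4-MU-alpha-glucoside for 20 min at room temperature; NaOH/glycine stop, read ex 365/em 440 nm, Hill-fitted AC50.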
# [6] = S16 Schwann cell PMP22 intronic element firefly luciferase assay (AID 624032); also: nearly all actives have a fitted effect of over 30% in size
# Summary of the method: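 Rat S16 Schwann cells stably carrying firefly luciferase driven by a PMP22 intronic element, in 10% FBS, treated 24 h at 37 C. ONE-Glo luminescence normalized to PTC124 control and DMSO (0%); curves classed by r2, magnitude and activity.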
# CP260 = test: qHTS profiling for inhibitors of Plasmodium falciparum proliferation (AID 504749); also: nearly all actives have a fitted effect of over 60% in size; also: potency is read from the fitted curve at half-maximal effect; conditions: P. falciparum in erythrocytes, SYBR Green DNA, 72 h; series mostly up to 12.8 µM
# Summary of the method: (§1)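 Each compound contacts P. falciparum-infected red blood cells for 72 h at 37 C; lysis buffer (Tris, EDTA, saponin, Triton X, SYBR Green I) is added and fluorescence measured next morning; values normalized to controls.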
# DIV14 = test: as above; conditions: P. falciparum in erythrocytes, SYBR Green DNA, 72 h; series mostly up to 12.8 µM
# Summary of the method: as §1
# DIV17 = test: as above; conditions: P. falciparum in erythrocytes, SYBR Green DNA, 72 h; series mostly up to 12.8 µM
# Summary of the method: as §1
# ICS = test: as above; conditions: P. falciparum in erythrocytes, SYBR Green DNA, 72 h; series mostly up to 12.8 µM
# Summary of the method: as §1
# W2 = test: as above; conditions: P. falciparum in erythrocytes, SYBR Green DNA, 72 h; series mostly up to 12.8 µM
# Summary of the method: as §1
# CP192 = test: as above; conditions: P. falciparum in erythrocytes, SYBR Green DNA, 72 h; series mostly up to 28.7 µM
# Summary of the method: as §1
# CP194 = test: as above; conditions: P. falciparum in erythrocytes, SYBR Green DNA, 72 h; series mostly up to 12.8 µM
# Summary of the method: as §1
# CP215 = test: as above; conditions: P. falciparum in erythrocytes, SYBR Green DNA, 72 h; series mostly up to 28.7 µM
# Summary of the method: as §1
# CP247 = test: as above; conditions: P. falciparum in erythrocytes, SYBR Green DNA, 72 h; series mostly up to 12.8 µM
# Summary of the method: as §1
# CP266 = test: as above; conditions: P. falciparum in erythrocytes, SYBR Green DNA, 72 h; series mostly up to 28.7 µM
# Summary of the method: as §1
# CP297 = test: as above; conditions: P. falciparum in erythrocytes, SYBR Green DNA, 72 h; series mostly up to 12.8 µM
# Summary of the method: as §1
# CP315 = test: as above; conditions: P. falciparum in erythrocytes, SYBR Green DNA, 72 h; series mostly up to 12.8 µM
# Summary of the method: as §1
# [7] = target: Cytochrome P450 3A4 (Homo sapiens) (UniProt P08684); test: qHTS Assay for Activators of Cytochrome P450 3A4 (AID 885); also: nearly all actives have a fitted effect of over 65% in size; also: potency is read from the fitted curve at half-maximal effect
# Summary of the method: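 Activators are scored by enhanced luminescence from CYP3A4 conversion of luciferin-PPXE (25uM, equal to KM) to luciferin, after 60 min at RT with an NADPH-regenerating system.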
# Alpha-galactosidase A (Homo sapiens), sequence (P06280 whole entry, looked up): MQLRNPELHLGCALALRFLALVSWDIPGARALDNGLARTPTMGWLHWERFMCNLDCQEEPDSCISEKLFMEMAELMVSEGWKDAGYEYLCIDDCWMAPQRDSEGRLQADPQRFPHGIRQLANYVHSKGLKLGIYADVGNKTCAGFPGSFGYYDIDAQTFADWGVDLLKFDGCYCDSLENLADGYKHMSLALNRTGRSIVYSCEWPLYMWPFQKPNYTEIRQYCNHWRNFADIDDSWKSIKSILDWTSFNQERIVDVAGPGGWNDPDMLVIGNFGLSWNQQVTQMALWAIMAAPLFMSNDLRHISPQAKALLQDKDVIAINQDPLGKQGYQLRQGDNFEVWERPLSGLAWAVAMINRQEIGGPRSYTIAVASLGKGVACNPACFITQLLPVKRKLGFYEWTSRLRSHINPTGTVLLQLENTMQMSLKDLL
# Pyruvate kinase (Leishmania mexicana), sequence (Q27686 2-499 E452W): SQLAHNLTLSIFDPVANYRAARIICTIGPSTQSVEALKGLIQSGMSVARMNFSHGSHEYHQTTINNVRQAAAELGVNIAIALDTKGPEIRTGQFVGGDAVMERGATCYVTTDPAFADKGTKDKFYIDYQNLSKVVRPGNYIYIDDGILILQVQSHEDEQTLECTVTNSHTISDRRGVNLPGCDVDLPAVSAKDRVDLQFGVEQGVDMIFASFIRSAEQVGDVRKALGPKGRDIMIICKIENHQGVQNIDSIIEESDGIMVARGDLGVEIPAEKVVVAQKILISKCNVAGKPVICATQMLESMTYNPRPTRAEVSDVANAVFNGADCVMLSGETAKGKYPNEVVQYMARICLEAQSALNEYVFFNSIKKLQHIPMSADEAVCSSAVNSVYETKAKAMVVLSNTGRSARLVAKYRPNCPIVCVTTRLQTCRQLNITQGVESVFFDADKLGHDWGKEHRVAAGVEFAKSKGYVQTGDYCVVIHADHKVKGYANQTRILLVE
# Guanine nucleotide-binding protein G(i) subunit alpha-1 (Homo sapiens), sequence (P63096 whole entry, looked up): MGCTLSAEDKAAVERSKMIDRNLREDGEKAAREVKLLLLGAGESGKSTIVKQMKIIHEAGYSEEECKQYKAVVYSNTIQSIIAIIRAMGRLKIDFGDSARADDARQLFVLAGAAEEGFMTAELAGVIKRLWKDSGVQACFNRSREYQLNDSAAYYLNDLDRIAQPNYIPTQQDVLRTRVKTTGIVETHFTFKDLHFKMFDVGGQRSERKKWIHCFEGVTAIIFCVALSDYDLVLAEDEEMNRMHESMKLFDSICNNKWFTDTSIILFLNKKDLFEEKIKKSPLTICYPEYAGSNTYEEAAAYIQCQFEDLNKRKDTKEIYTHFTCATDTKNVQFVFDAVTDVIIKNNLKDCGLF
# Cytochrome P450 3A4 (Homo sapiens), sequence (P08684 whole entry, looked up): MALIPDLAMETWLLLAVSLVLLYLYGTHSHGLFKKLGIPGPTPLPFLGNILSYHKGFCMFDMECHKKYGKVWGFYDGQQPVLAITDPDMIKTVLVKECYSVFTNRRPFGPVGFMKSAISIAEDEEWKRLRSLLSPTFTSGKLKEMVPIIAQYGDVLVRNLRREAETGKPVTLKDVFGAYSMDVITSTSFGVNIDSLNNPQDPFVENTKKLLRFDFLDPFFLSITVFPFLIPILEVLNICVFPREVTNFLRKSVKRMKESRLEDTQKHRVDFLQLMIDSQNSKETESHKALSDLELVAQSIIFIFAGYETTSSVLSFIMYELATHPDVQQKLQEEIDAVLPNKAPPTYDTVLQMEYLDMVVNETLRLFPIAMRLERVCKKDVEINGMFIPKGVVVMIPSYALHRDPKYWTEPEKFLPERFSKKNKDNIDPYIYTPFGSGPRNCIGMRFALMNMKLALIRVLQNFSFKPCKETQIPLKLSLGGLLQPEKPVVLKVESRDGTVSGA
# Pyruvate kinase PKM (Homo sapiens), sequence (P14618 whole entry, looked up): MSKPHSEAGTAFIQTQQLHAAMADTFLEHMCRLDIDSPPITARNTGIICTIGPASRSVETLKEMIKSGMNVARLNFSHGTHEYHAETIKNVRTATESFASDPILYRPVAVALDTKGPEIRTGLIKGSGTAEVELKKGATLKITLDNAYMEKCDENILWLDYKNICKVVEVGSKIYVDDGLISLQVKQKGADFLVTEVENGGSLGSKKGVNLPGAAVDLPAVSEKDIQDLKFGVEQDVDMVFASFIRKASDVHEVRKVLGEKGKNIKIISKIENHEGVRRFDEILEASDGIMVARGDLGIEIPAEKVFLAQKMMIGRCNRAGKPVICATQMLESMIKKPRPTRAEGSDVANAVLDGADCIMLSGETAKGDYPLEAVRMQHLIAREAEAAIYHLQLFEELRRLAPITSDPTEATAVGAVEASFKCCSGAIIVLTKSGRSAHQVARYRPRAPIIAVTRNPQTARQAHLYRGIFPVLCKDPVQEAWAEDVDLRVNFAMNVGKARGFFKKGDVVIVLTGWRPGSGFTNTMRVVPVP
SMILES,Potency [1],outcome [2],outcome [3],outcome [4],outcome [5],Potency [6],Potency (CP260),Potency (DIV14),Potency (DIV17),Potency (ICS),Potency (W2),Potency (CP192),Potency (CP194),Potency (CP215),Potency (CP247),Potency (CP266),Potency (CP297),Potency (CP315),Potency [7]
CCN(CC)CCC[C@H](C)Nc1ccnc2cc(Cl)ccc12,inactive,inactive,inactive,inactive,inactive,inactive,3980 nM (active),1690 nM (active),3790 nM (active),3980 nM (active),6010 nM (active),,,,,,,,
COCCc1ccc(OC[C@H](O)CNC(C)C)cc1,inactive,inactive,inactive,inactive,inactive,inactive,inactive,inactive,inactive,inactive,inactive,inactive,inactive,inactive,inactive,inactive,inactive,inactive,
CC(=O)O[C@@H](C)C[N+](C)(C)C,inactive,inactive,inactive,inactive,inactive,inactive,inactive,inactive,inactive,inactive,inactive,inactive,inactive,,inactive,inactive,inactive,inactive,
CN1[C@@H](CC(=O)c2ccccc2)CCC[C@@H]1C[C@@H](O)c1ccccc1,inactive,inactive,inactive,inactive,inactive,,,,,,,,,,,,,,
CC(C)NC[C@H](O)c1cc(O)cc(O)c1,inactive,inactive,inactive,inactive,inactive,,,inactive,inactive,inactive,inactive,inactive,inactive,inactive,inactive,inactive,inactive,inactive,
CO[C@]1(NC(=O)CSCC#N)C(=O)N2C(C(=O)O)=C(CSc3nnnn3C)CS[C@H]21,inactive,inactive,inactive,inactive,inactive,inactive,inactive,inactive,inactive,inactive,inactive,inactive,inactive,inactive,inactive,,,inactive,
CN(C)CC[C@@H](c1ccccc1)c1ccccn1,inactive,inactive,inactive,inactive,inactive,,,,,,,,,,,,,,
CN(N=O)C(=O)N[C@H]1[C@@H](O)[C@H](O)[C@H](CO)O[C@@H]1O,,,,,,inactive,inactive,inactive,inactive,inactive,inactive,inactive,inactive,inactive,inactive,inactive,inactive,inactive,
C=CCc1ccccc1OC[C@H](O)CNC(C)C,inactive,inactive,inactive,inactive,inactive,,,,,,,,,,,,,,
CCN(CC)CCC[C@H](C)Nc1c2ccc(Cl)cc2nc2ccc(OC)cc12,25100 nM (active),inactive,inactive,inactive,inactive,,501 nM (active),478 nM (active),536 nM (active),158 nM (active),338 nM (active),478 nM (active),1510 nM (active),1690 nM (active),1120 nM (active),1510 nM (active),536 nM (active),3010 nM (active),inactive
CN(C)C(=O)c1ccc(-c2cncnc2NCc2cccs2)cc1,,,,,,,,,,,,,,,,,,,inactive
CC(=O)O[C@]1(C(C)=O)CC[C@@H]2[C@@H]3C=C(Cl)C4=CC(=O)[C@H]5C[C@@H]5[C@]4(C)[C@H]3CC[C@]21C,inactive,inactive,inactive,inactive,inactive,,,,,,,,,,,,,,3.16 µM (active) and 10 µM (active)
CCC[C@H]1C(=O)N2C(N(C)C)=Nc3ccc(C)cc3N2C1=O,,,,,,inactive,inactive,inactive,inactive,inactive,inactive,inactive,inactive,inactive,inactive,inactive,inactive,inactive,
C[C@@H](CN(C)C)CN1c2ccccc2CCc2ccccc21,inactive,inactive,inactive,inactive,inactive,inactive,inactive,,,,,inactive,,,inactive,inactive,inactive,inactive,inactive
CC(C)(Oc1ccc([C@@H]2CC2(Cl)Cl)cc1)C(=O)O,inactive,inactive,inactive,inactive,inactive,,,,,,,,,,,,,,
COc1c(O)cc2c(c1O)[C@@H]1O[C@@H](CO)[C@@H](O)[C@@H](O)[C@@H]1OC2=O,,,,,,inactive,inactive,inactive,inactive,inactive,inactive,inactive,inactive,inactive,inactive,inactive,inactive,inactive,

SMILES,Potency [1],outcome [2],outcome [3],outcome [4],outcome [5],Potency [6],Potency (CP260),Potency (DIV14),Potency (DIV17),Potency (ICS),Potency (W2),Potency (CP192),Potency (CP194),Potency (CP215),Potency (CP247),Potency (CP266),Potency (CP297),Potency (CP315),Potency [7]
C[C@@H](C(=O)O)c1cccc(C(=O)c2ccccc2)c1,inactive,inactive,inactive,inactive,inactive,inactive,,,,,,,,,,,,,
CN1Cc2c(N)cccc2[C@H](c2ccccc2)C1,,inactive,inactive,inactive,inactive,,,,,,,,,,,,,,inactive
CC(=O)OCC1=C(C(=O)O)N2C(=O)[C@@H](NC(=O)Cc3cccs3)[C@@H]2SC1,inactive,inactive,inactive,inactive,inactive,,,,,,,,,,,,,,inactive
O[C@@](CCN1CCCCC1)(c1ccccc1)C1CCCCC1,inactive,inactive,inactive,inactive,inactive,,,,,,,,,,,,,,inactive
CCN(CC)CC#CCOC(=O)[C@@](O)(c1ccccc1)C1CCCCC1,inactive,inactive,inactive,inactive,inactive,inactive,,7570 nM (active),4780 nM (active),,5360 nM (active),inactive,,inactive,,inactive,,inactive,inactive
NC(=O)OC[C@H](O)COc1ccc(Cl)cc1,,,,,,inactive,inactive,inactive,inactive,inactive,inactive,inactive,inactive,inactive,inactive,inactive,inactive,inactive,
C[C@H](NCCc1ccc(O)cc1)[C@@H](O)c1ccc(O)cc1,inactive,inactive,inactive,inactive,inactive,,,inactive,inactive,inactive,inactive,inactive,inactive,inactive,inactive,inactive,inactive,inactive,
CC1=C(C(=O)O)N2C(=O)[C@@H](NC(=O)[C@@H](N)c3ccccc3)[C@@H]2SC1,inactive,inactive,inactive,inactive,inactive,,,,,,,,,,,,,,
CC(C)(O/N=C(\C(=O)N[C@@H]1C(=O)N2C(C(=O)[O-])=C(C[n+]3ccccc3)CS[C@@H]12)c1csc(N)n1)C(=O)O,,,,,,inactive,inactive,inactive,inactive,inactive,inactive,inactive,inactive,inactive,inactive,inactive,inactive,inactive,
CN(C)CCO[C@](C)(c1ccccc1)c1ccccn1,inactive,inactive,inactive,inactive,inactive,,,,,,,,,,,,,,
CO[C@H]1C[C@@H](O[C@@H]2[C@H](C)[C@H](O[C@@H]3O[C@@H](C)C[C@@H](N(C)C)[C@@H]3O)[C@H](C)C[C@]3(CO3)C(=O)[C@H](C)[C@H](O)[C@H](C)[C@H](C)OC(=O)[C@@H]2C)O[C@@H](C)[C@H]1O,,,,,,inactive,inactive,inactive,inactive,inactive,inactive,inactive,inactive,inactive,inactive,inactive,inactive,inactive,inactive
C[C@@H](COc1ccccc1)N(CCCl)Cc1ccccc1,inactive,inactive,,inactive,inactive,,,,,,,,,,,,,,
CCN1C(=O)N[C@@H](c2ccccc2)C1=O,,,,,,inactive,inactive,inactive,inactive,inactive,inactive,inactive,inactive,inactive,inactive,inactive,inactive,inactive,
NC(N)=NC[C@@H]1COC2(CCCCC2)O1,,,,,,inactive,inactive,inactive,,inactive,inactive,inactive,inactive,inactive,inactive,inactive,inactive,inactive,
C[C@@](N)(Cc1ccc(O)cc1)C(=O)O,inactive,inactive,inactive,inactive,inactive,,,,,,,,,,,,,,
